Laboratory results: ChEMBL document CHEMBL3988442, “University of Dundee, Small-Polar-MMV Screening Library” (2021)

Legend:
[1] = molecular target: T1, Aspartate--tRNA(Asp/Asn) ligase (Mycobacterium tuberculosis (strain ATCC 25618 / H37Rv)) (UniProt P9WFW3); test: Assay for Asp RNA synthetase-1 from Mycobacterium tuberculosis; format: functional; set-up: scale not given: direction of the effect not stated beside the values; settings: 30 µM; further: in the data most compounds retested in dose-response had high values
T1 sequence (whole entry): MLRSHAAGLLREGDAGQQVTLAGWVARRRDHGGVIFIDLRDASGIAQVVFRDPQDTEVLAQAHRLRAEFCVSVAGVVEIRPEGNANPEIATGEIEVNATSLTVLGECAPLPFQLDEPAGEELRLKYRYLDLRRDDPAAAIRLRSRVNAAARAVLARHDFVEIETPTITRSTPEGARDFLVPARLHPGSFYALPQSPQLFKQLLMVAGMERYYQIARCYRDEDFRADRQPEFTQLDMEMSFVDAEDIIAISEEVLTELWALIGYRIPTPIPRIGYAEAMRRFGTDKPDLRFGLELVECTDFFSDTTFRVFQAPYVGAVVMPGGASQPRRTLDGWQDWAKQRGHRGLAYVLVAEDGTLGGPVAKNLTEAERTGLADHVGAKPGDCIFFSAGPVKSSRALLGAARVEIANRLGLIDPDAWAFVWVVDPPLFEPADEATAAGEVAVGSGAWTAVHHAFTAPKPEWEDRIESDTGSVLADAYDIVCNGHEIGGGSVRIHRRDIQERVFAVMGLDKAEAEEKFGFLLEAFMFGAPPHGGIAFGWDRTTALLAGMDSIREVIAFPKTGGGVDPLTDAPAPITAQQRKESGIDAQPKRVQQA

[2] = molecular target: Shiga toxin 2 (Escherichia coli O157:H7) (UniProt P09385+P09386); test: E. coli 0.157:H7 Shiga Toxin SOP - stx2 screening assay; format: functional; set-up: scale not given: direction of the effect not stated beside the values; settings: 30 µM

Cc1nccnc1N1CCC2(CCCN(C3CCOCC3)C2=O)C1 (configuration not stated)
Percent Effect [1]: -1.21%
Percent Effect [2]: -27.2%

O=C(NCc1nnc2n1CCCC2)N1CCc2ccccc2C1
Percent Effect [1]: 1.56%
Percent Effect [2]: -5.06%

COc1ccc(OCCNCCn2cccn2)cc1
Percent Effect [1]: 1.29%
Percent Effect [2]: -27.4%

CC(=O)N1CCC(Oc2ccc(Cl)cn2)CC1
Percent Effect [1]: -6.73%
Percent Effect [2]: -4.66%

CCCc1cc(C(=O)N2CCOC(c3nc(-c4cccs4)no3)C2)no1 (configuration not stated)
Percent Effect [1]: -0.544%
Percent Effect [2]: -10.2%

c1ccc(-c2noc(CN3CCc4cncnc4C3)n2)nc1
Percent Effect [1]: 2.21%
Percent Effect [2]: -24.6%

Cc1nn(CC(C)C)c(N(C)C)c1CNCc1cccc2c1OCO2
Percent Effect [1]: 1.9%
Percent Effect [2]: 20.6%

Cc1nc(N2CCN(C(=O)c3ccsc3)CC2)c2cnn(C)c2n1
Percent Effect [1]: 5.51%
Percent Effect [2]: 0.569%

COc1ccccc1CNC(=O)Cn1ncc2c1c(C)nn2C
Percent Effect [1]: -0.668%
Percent Effect [2]: -20.2%

CC(=O)Nc1nc(C(=O)Nc2ccc(N3CCCCC3)nc2)cs1
Percent Effect [1]: 1.12%
Percent Effect [2]: -46.3%

O=C(C1CCC1)N1CCn2c(COc3ncccn3)nnc2C1
Percent Effect [1]: -0.503%
Percent Effect [2]: -1.29%

CCCc1nc(NCCCO)c2c(n1)c(C)nn2CC
Percent Effect [1]: -5.08%
Percent Effect [2]: -4.19%

O=C(NCCCN1CCOCC1)Nc1cnc2cc(Cl)ccc2c1O
Percent Effect [1]: 1.35%
Percent Effect [2]: -13.4%

Cn1cc(CN2CC[C@@H]3[C@@H](CCC(=O)N3CCC3=CCCCC3)C2)cn1
Percent Effect [1]: 0.0912%
Percent Effect [2]: -13%

CNC(=O)CC1CCN(Cc2nc(-c3cccc(Cl)c3)oc2C)CC1
Percent Effect [1]: 4.32%
Percent Effect [2]: -21.3%

COC(=O)c1cc(OCC2CCC2)cc(C(=O)N[C@@H]2CNCC[C@H]2O)c1
Percent Effect [1]: 6.47%
Percent Effect [2]: -42.6%

c1ncn(CC2CCCCN2Cc2noc(C3CC3)n2)n1 (configuration not stated)
Percent Effect [1]: 3.28%
Percent Effect [2]: 26%

COc1cccc(CNC(=O)CN2CCCCC2Cn2cccn2)c1 (configuration not stated)
Percent Effect [1]: 0.922%
Percent Effect [2]: 20.3%

O=C([C@H]1CCCO1)N1CCCC2(CCN(Cc3ccncc3)C2=O)C1 (some centres not stated)
Percent Effect [1]: 3.8%
Percent Effect [2]: -9.24%

CC1CCc2nc(O)c(C(=O)NCc3cccc(F)c3)cc2C1 (configuration not stated)
Percent Effect [1]: 1.04%
Percent Effect [2]: -8.04%

Cc1ccc(NC(=O)C2CSCN2C(=O)c2cnn(C)c2)c(C)c1 (configuration not stated)
Percent Effect [1]: 0.456%
Percent Effect [2]: -0.207%

CNc1nc(CNC(=O)Nc2cccc(-c3nnco3)c2)cs1
Percent Effect [1]: 2.65%
Percent Effect [2]: -22.3%

COCC(=O)N1CCO[C@H]2[C@H](OC)CC[C@@H]21
Percent Effect [1]: 9.03%
Percent Effect [2]: 2.73%

COCCCN(CCOC)C(=O)Nc1ccccc1Br
Percent Effect [1]: -10.6%
Percent Effect [2]: -6.69%

O=C(CSc1ccccn1)N1C[C@H]2CC[C@@H]1CN(Cc1cscn1)C2
Percent Effect [1]: -1.93%
Percent Effect [2]: -6.72%

COCCNC(=O)[C@H]1CN(Cc2scnc2C)C[C@H]2OCC[C@@H]12
Percent Effect [1]: -3.26%
Percent Effect [2]: 0.32%

Cc1ccc(C)c(C(C(=O)O)N2CCCN(Cc3ccccn3)CC2)c1 (configuration not stated)
Percent Effect [1]: -3.28%
Percent Effect [2]: 2.34%

O=C(Cn1nc(-c2ccc(F)cc2)oc1=O)NCc1ccc(F)cc1
Percent Effect [1]: -2.48%
Percent Effect [2]: 32.8%

Cc1nc(CN2CCCCC2Cn2cncn2)nc2ccccc12 (configuration not stated)
Percent Effect [1]: 1.73%
Percent Effect [2]: -15.2%

Cc1cnc2n1CCN(C)C21CCN(C(=O)CC(C)C)CC1
Percent Effect [1]: -4.25%
Percent Effect [2]: -6.62%

Cc1nnc(CN2CCN(CC(O)c3cccc(F)c3)CC2)n1C (configuration not stated)
Percent Effect [1]: -0.288%
Percent Effect [2]: 18.7%

CN(Cc1cc2c(cc1OC(F)F)OCO2)Cc1nccn1C
Percent Effect [1]: 3.96%
Percent Effect [2]: 2.09%

O=S(=O)(Cc1ccccc1)NCC1CCN(c2cnccn2)CC1
Percent Effect [1]: 2.52%
Percent Effect [2]: 11.3%

CC(C)OCCN1CCN(C(=O)c2cccc(CC#N)c2)CC1
Percent Effect [1]: 2.85%
Percent Effect [2]: -12.3%

O=C(CCC1CCN(Cc2ncc[nH]2)CC1)Nc1ccccc1Cl
Percent Effect [1]: 0.166%
Percent Effect [2]: -7.7%

Cc1ccc(C(=O)N2CCN(Cc3nc(C(C)C)no3)CC2)c(=O)[nH]1
Percent Effect [1]: 2.27%
Percent Effect [2]: 26.1%

Cn1c(Cn2cccn2)nnc1C1CCN(Cc2cccnc2N)CC1
Percent Effect [1]: -5.74%
Percent Effect [2]: -18.3%

CCn1ccnc1CN(C)CC1CCCN1c1cccnn1 (configuration not stated)
Percent Effect [1]: 7.69%
Percent Effect [2]: -26.1%

Cc1cnn(CC2CCCN2C(=O)c2cc3ccccc3[nH]c2=O)c1 (configuration not stated)
Percent Effect [1]: -1.15%
Percent Effect [2]: 22.9%

COc1c(CNC2CCSc3ccc(F)cc32)c(C)nn1C (configuration not stated)
Percent Effect [1]: 0.879%
Percent Effect [2]: -10.4%

CC(C)c1nnc2n1CCN(C(=O)CN1Cc3ccccc3C1=O)C2
Percent Effect [1]: -0.233%
Percent Effect [2]: -25.5%

Cn1cc(C(=O)CC2CCCN2C(=O)c2n[nH]c3ccccc23)cn1 (configuration not stated)
Percent Effect [1]: -3.71%
Percent Effect [2]: 0.49%

Cc1cc(C)nc(CCNC(=O)[C@H]2CNC[C@@H](C(=O)N3CCCC3)C2)n1
Percent Effect [1]: -2.14%
Percent Effect [2]: -37.4%

CCCn1nc2c(cc1=O)CN(CC(=O)Nc1ccncc1)CC2
Percent Effect [1]: 2.52%
Percent Effect [2]: -19.5%

Cc1ccc(S(=O)(=O)N2CCOc3ccccc32)cc1C(N)=O
Percent Effect [1]: 0.611%
Percent Effect [2]: -48.3%

COc1cccc(OCC(=O)NS(=O)(=O)c2ccc(C)s2)c1
Percent Effect [1]: 1.83%
Percent Effect [2]: -6.18%

Cc1cnn(C(C)C2CC2)c1NC(=O)c1ccncc1 (configuration not stated)
Percent Effect [1]: 4.07%
Percent Effect [2]: 1.34%

CCN(CC)CCNc1ncc(-c2cc(C)no2)c(-c2ccoc2C)n1
Percent Effect [1]: 2.28%
Percent Effect [2]: 7.04%

O=C1CC(c2cccnc2)C2(CCN(C(=O)c3ccncc3)CC2)N1 (configuration not stated)
Percent Effect [1]: -5.73%
Percent Effect [2]: 7.39%

CCOc1cc(/C=C/c2ncc(C(=O)O)s2)ccc1O
Percent Effect [1]: 0.568%
Percent Effect [2]: -21.4%

CC(C)CN1CCN(Cc2nc3ccccc3[nH]2)[C@H]2CS(=O)(=O)C[C@H]21
Percent Effect [1]: 4.05%
Percent Effect [2]: -16.9%

COc1ccc(C(=O)NCCCn2ccnc2)c(OC)n1
Percent Effect [1]: -1.77%
Percent Effect [2]: -22.8%

Cc1ccc(CNC(=O)NCc2csc(C)n2)cn1
Percent Effect [1]: -3.34%
Percent Effect [2]: -8.48%

Cc1cc(CN2CCC(CNC(=O)c3ccc(O)c(Cl)c3)C2)[nH]n1 (configuration not stated)
Percent Effect [1]: 3.15%
Percent Effect [2]: -15.7%

CC1CCCN(Cc2c(C3CCOCC3)[nH]c3ncccc23)C1 (configuration not stated)
Percent Effect [1]: 3.59%
Percent Effect [2]: 12.7%

Cc1nc(Nc2ncccn2)cc(C2CCCN2CC(C)C)n1 (configuration not stated)
Percent Effect [1]: -0.75%
Percent Effect [2]: 13.5%

COC1COC2(CCN(Cc3ccccc3Cl)CC2)C1 (configuration not stated)
Percent Effect [1]: 3.77%
Percent Effect [2]: -11.8%

c1ccc2oc(N3CCCCC3Cn3cncn3)nc2c1 (configuration not stated)
Percent Effect [1]: -2.88%
Percent Effect [2]: -18.7%

Cc1ccc(CN(C)C(=O)CN2CCOC(Cn3cncn3)C2)o1 (configuration not stated)
Percent Effect [1]: 2.6%
Percent Effect [2]: -9.96%

CC(C)c1ncncc1C(=O)NCCN1CCCS1(=O)=O
Percent Effect [1]: -2.86%
Percent Effect [2]: 6.66%

Cc1cc(=O)[nH]c(SCC(=O)N(C)CC2Cc3ccccc3CN2C)n1 (configuration not stated)
Percent Effect [1]: 1.96%
Percent Effect [2]: 5.78%

CC(=O)N1CCOCC2(CCN(Cc3ccc(C)s3)CC2)C1
Percent Effect [1]: 0.408%
Percent Effect [2]: -23.3%

Cc1csc([C@@H]2C[C@@H]3CCN(Cc4cnn(C)c4)C[C@H]3O2)n1
Percent Effect [1]: -2.71%
Percent Effect [2]: -29.9%

COCCNS(=O)(=O)c1ccc2c(c1)CCN(C(=O)c1cncn1C)C2
Percent Effect [1]: 0.891%
Percent Effect [2]: -23.1%

CCN(CC)CCNC(=O)c1nn(CC)cc1Cl
Percent Effect [1]: -6.16%
Percent Effect [2]: -57%

COCCN(C)Cc1ccc(OC)c(OC(F)F)c1
Percent Effect [1]: 2.53%
Percent Effect [2]: -37.4%

CN(Cc1ccco1)C[C@H]1OC[C@@H]2CCN(Cc3nccs3)C[C@@H]21
Percent Effect [1]: 4.31%
Percent Effect [2]: -45.7%

O=C(NC[C@]12COC[C@H]1CN(C1CCOCC1)C2)c1ccco1
Percent Effect [1]: 1.57%
Percent Effect [2]: -3.12%

CN(Cc1nnc(-c2ccco2)o1)C1CCCN(c2cccnn2)C1 (configuration not stated)
Percent Effect [1]: 0.611%
Percent Effect [2]: -78.7%

COc1ccc(-c2nc(CN3CCCC3Cn3cccn3)no2)cc1 (configuration not stated)
Percent Effect [1]: -3.19%
Percent Effect [2]: -24.1%

CS(=O)(=O)NC[C@]12COC[C@H]1CN(C(=O)Cc1ccccc1F)C2
Percent Effect [1]: 6.16%
Percent Effect [2]: -11.5%

O=C1COC2(CCN(CC3CC3)CC2)CN1c1ccccc1
Percent Effect [1]: -0.547%
Percent Effect [2]: 5.01%

CCn1nc2c(cc1=O)CN(Cc1nc(-c3ccccn3)no1)CC2
Percent Effect [1]: 29%
Percent Effect [2]: -43.5%

COCc1nc(C(=O)NS(=O)(=O)c2ccc(C)s2)cs1
Percent Effect [1]: 0.678%
Percent Effect [2]: -34.1%

c1cnc(-c2nc(CN3CCCC(Cn4cncn4)C3)cs2)nc1 (configuration not stated)
Percent Effect [1]: -1.55%
Percent Effect [2]: 20.5%

CCCNC(=O)COc1ccc(C)cn1
Percent Effect [1]: -4.7%
Percent Effect [2]: -36.7%

CN(CC1(O)CCCN(c2ccccn2)C1)C(=O)Cc1ccsc1 (configuration not stated)
Percent Effect [1]: 1.53%
Percent Effect [2]: 13.7%

Clc1ccccc1C1(c2ccnc(-c3ncccn3)n2)CCNCC1
Percent Effect [1]: 8.32%
Percent Effect [2]: -34.1%

COc1cc(CN(C)C(=O)Nc2cc(C)on2)ccc1SC
Percent Effect [1]: 2.27%
Percent Effect [2]: -8.55%

Cc1cc(NC(=O)CN2CCc3nn(C)c(=O)cc3C2)on1
Percent Effect [1]: 11.6%
Percent Effect [2]: -13.1%

CCc1nc(C2CCCN2CC(=O)Nc2nncs2)no1 (configuration not stated)
Percent Effect [1]: -0.364%
Percent Effect [2]: 2.9%

Cc1nccc([C@@H]2C[C@@H]3CCN(S(C)(=O)=O)C[C@H]3O2)n1
Percent Effect [1]: 2.92%
Percent Effect [2]: 11.1%

Cc1ccsc1CN(C)Cc1nc2c(cnn2C)c(=O)[nH]1
Percent Effect [1]: -2.46%
Percent Effect [2]: -6.66%

Cc1nc(-c2ccc(Cl)s2)sc1C(=O)NCCS(N)(=O)=O
Percent Effect [1]: -0.408%
Percent Effect [2]: -17.2%

CC(C)c1nc(C2CCCN2CC(=O)N2CCc3ccccc32)no1 (configuration not stated)
Percent Effect [1]: 1.52%
Percent Effect [2]: 10.6%

CCn1c(CN(C)C)nnc1C1CCN(c2ccnc(C)c2)CC1
Percent Effect [1]: 4.18%
Percent Effect [2]: -16.1%
